Results filed as inconclusive are left out. Where a call stands in place of a potency, no number is given. A number with no mark means an inactive call. Calls of active or inactive are those of the source. Calls come from the whole dose curve; as a rule, active = well fitted inhibition curve with a large enough effect in the signal ratio in the repeat runs, with a control signal flat; inconclusive = weak or mixed curves, or effect the other way; inactive = flat fitted curve, though single readings scatter; the % refers to the signal ratio.
Target: D(2) dopamine receptor (Homo sapiens) (UniProt P14416)
Assay: Dopamine D2 receptor (DRD2) small molecule antagonists, cell-based qHTS assay (AID 1963595)
Details: HEK293-DRD2 cAMP HTRF antagonist mode; series mostly up to 92.4 µM
Source text: National Center for Advancing Translational Sciences [NCATS]
Division of Preclinical Innovation [DPI]
U.S. Environmental Protection Agency [EPA]
National Institutes of Environmental Health Sciences [NIEHS]
National Toxicology Program [NTP]
U.S. Food and Drug Administration [FDA]
DRD2 is the D2 subtype of the dopamine receptor, which is coupled to Gi subtype of G protein-coupled receptor. This G protein-coupled receptor inhibits adenylyl cyclase activity. The DRD2-HEK293 cell line stably expressing D2 dopamine receptor can be used for screening agonists and antagonists of interactions between D2 and its ligands. The Hek293-DRD2 cAMP assay is based on HTRF technology. It measures changes of cAMP accumulation in response to Gi coupled GPCR activation or inhibition.
Tox21 Assay Protocol Summary:
DRD2-Hek293 cells were dispensed at 600 cells/3uL/well in 1536-well white plates using a Multidrop Dispenser. After the assay plates were incubated at a 37 C/5% CO2 incubator for 24 h, 1 uL of Ro20-1724 at final concentration of 0.1 mM was transferred to the assay plate by a Flying Reagent Dispenser. Following Ro20-1724 addition, 23 nL of compound dissolved in DMSO, positive controls or DMSO only was added to the assay plates via Wako pintool station. The assay plates were incubated at room temperature for 10 min. Next, 1 uL of mixture of NKH477 (final concentration at 200 nM) and quinpirole (final concentration at 12 nM) was added into the plates. After the assay plates were incubated at room temperature for an additional 30 min, 2.5 ul/well of cAMP-d2 and 2.5 ul/well of anti-cAMP-cryptate were added respectively into the assay plates using a Flying Reagent Dispenser. The plates were incubated at room temperature for 1 h. The fluorescence intensity in the plates was measured at 340 nm excitation and 665 & 620 nm emission by an Envision plate reader.

Sequence of D(2) dopamine receptor (Homo sapiens) (P14416 whole entry, looked up): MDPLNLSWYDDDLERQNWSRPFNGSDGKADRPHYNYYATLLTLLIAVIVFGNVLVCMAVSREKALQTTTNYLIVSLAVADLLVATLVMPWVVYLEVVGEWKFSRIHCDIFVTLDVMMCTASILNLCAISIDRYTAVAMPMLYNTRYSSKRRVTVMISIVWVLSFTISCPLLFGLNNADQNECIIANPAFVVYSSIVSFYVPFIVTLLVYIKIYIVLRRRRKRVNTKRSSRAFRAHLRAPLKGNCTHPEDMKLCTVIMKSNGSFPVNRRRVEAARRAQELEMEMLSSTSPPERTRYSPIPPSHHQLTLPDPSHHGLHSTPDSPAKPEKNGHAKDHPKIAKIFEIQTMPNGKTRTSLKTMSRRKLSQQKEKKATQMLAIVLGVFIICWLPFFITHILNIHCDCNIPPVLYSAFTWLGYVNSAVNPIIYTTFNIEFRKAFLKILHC

SMILES	Potency	activity change, negative = inhibition
N#CCc1cccc(C(F)(F)F)c1	inactive	–
C=C(C)C(=O)OCCCCCCCCCCCCC	inactive	–
Cc1c(I)c(=O)n(-c2ccccc2)n1C	inactive	–
O=C(O)c1cccc(C[C@@H]2COc3ccc(OCc4nc5cc(F)ccc5s4)cc3[C@@H]2O)c1	inactive	–
CCN(CC)c1ccc(C(=O)c2ccccc2C(=O)O)c(O)c1	inactive	–
CCCCCCCCCCCCCCCCI	–	-1.21% [at 18.9 µM]
CCCCCCCCCCCCCCCC(=O)OC	–	-0.0877% [at 18.9 µM]
CCNc1nc(N)nc(Cl)n1	inactive	–
C1CCC2OC2C1 (stereo not given)	inactive	–
Cc1ccccc1C(=O)N1CC/C(=N\OS(=O)(=O)O)c2ccc(Cl)cc21	inactive	–
C[N+](C)(C)CC[N+]1(C)Cc2c(Cl)c(Cl)c(Cl)c(Cl)c2C1	inactive	–
Cc1ccc(C(=O)Nc2ccc(S(=O)(=O)O)c3cc(S(=O)(=O)O)cc(S(=O)(=O)O)c23)cc1NC(=O)c1cccc(NC(=O)Nc2cccc(C(=O)Nc3cc(C(=O)Nc4ccc(S(=O)(=O)O)c5cc(S(=O)(=O)O)cc(S(=O)(=O)O)c45)ccc3C)c2)c1	inactive	–
Cc1ccccc1S(=O)(=O)O	inactive	–
Cc1oc(C)c(C(=O)Nc2ccccc2)c1C	inactive	–
COCCCC/C(=N\OCCN)c1ccc(C(F)(F)F)cc1	inactive	–
CO[Si](C)(C)OC	inactive	–
CC(=O)N(O)CCCCCNC(=O)CCC(=O)N(O)CCCCCNC(=O)CCC(=O)N(O)CCCCCN	inactive	–
CC1COc2ccccc2N1C(=O)C(Cl)Cl (stereo not given)	inactive	–
C[C@@H]1NC(=O)[C@@H](N)CNC(=O)[C@H](C2CCNC(N)=N2)NC(=O)/C(=C/NC(N)=O)NC(=O)[C@H](CNC(=O)C[C@@H](N)CCCN)NC1=O (stereo not given in full)	–	-5.12% [at 0.348 µM]
CC(=O)OCCCc1ccccc1	inactive	–

SMILES	Potency	activity change, negative = inhibition
CO[Si](CCCNCCN)(OC)OC	inactive	–
IC(I)I	inactive	–
O=S(=O)(O)CO	inactive	–
O=Cc1cccc([N+](=O)[O-])c1	inactive	–
C=CCOCC(CO)(COCC=C)COCC=C	inactive	–
O=C1NC(c2ccccc2)(c2ccccc2)C(=O)N1COP(=O)(O)O	inactive	–
N[C@@H](CCC(=O)Nc1ccc([N+](=O)[O-])cc1)C(=O)O	inactive	–
O=C(O)c1cc(=O)c2ccccc2o1	inactive	–
Oc1ccc(/C=C/c2cc(O)cc(O)c2)cc1	inactive	–
O=C1C(c2[nH]c3ccc(S(=O)(=O)O)cc3c2O)=Nc2ccc(S(=O)(=O)O)cc21	inactive	–
O=C(O)/C=C/c1ccc(Cn2ccnc2)cc1	inactive	–
O=[N+]([O-])c1ccccc1CCO	inactive	–
CCCC(C)CO (stereo not given)	inactive	–
CNC(=O)[C@H]1O[C@@H](n2cnc3c(NCc4cc(Cl)ccc4OCc4cc(C)no4)ncnc32)[C@H](O)[C@@H]1N	inactive	–
CNCCS(=O)(=O)O	inactive	–
CNC(=O)c1c(I)c(NC(C)=O)c(I)c(C(=O)O)c1I	inactive	–
CN(C)CCCNCCC#N	inactive	–
O=C[C@H](O)[C@@H](O)[C@H](O)[C@H](O)CO	inactive	–
CCCO[Si](OCCC)(OCCC)OCCC	inactive	–
Cc1sccc1Br	inactive	–

Source: PubChem BioAssay (Tox21)
